# An excerpt weighted towards active compounds, which were near 5.8% of everything screened.
# MCF10A rereplic = inducers of DNA re-replication in MCF 10A breast cells. MCF 10A DNA re-replication, Hoechst nuclear intensity, 48 h. Potency, µM (series often up to 46.1 µM), for inactives: at the highest dose activity, positive = re-replication, usual class: activators. actives 2.9% (n = 350,000); further: % of control where 0% means no effect; nearly all actives have a fitted effect of over 50% in size
# KB-3-1 tox = kills parental KB-3-1 adenocarcinoma cells. KB-3-1 viability, CellTiter-Glo ATP luminescence, 72 h. Potency, µM (highest dose often 46.1 µM), usual class: cytotoxic. actives 1.4% (n = 400,000). AID 1347075; further: on the % scale 0 is the no-effect control and ±100 the full control effect; nearly all actives have a fitted effect of over 60% in size
#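 Viability of parental KB-3-1 cells, measured by CellTiter-Glo luminescence, followed a 72 h incubation at 37 °C with pinned compounds in phenol-red-free DMEM containing 10% FBS.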
# SW480 rereplic = inducers of DNA re-replication in SW480 colon cancer cells; SW480 DNA re-replication, Hoechst DNA content imaging, 48 h; Potency, µM (titrated, usually from 46.1 µM), without a hit: top-dose re-replication activation, usual class: activators; actives 1.8% (n = 340,000); further: % of control where 0% means no effect; nearly all actives have a fitted effect of over 55% in size
#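 Per well, 250 cells were exposed to pinned compound for 48 hr. Nuclear DNA was visualised with Hoechst (40 min, 37 C) and total object intensity recorded by fluorescence scanning.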
# 12-LOX inh = inhibitors of human 12S-lipoxygenase ALOX12 | purified 12hLO, xylenol orange hydroperoxide absorbance | P18054 | Potency, µM (highest dose often 108 µM), without a hit: top-dose activity change, negative = inhibition, most hits filed as inhibitors | actives 1.1% (n = 580,000) | AID 1671190; further: on the % scale 0 is the no-effect control and ±100 the full control effect
# Target sequence (P18054 whole entry, looked up): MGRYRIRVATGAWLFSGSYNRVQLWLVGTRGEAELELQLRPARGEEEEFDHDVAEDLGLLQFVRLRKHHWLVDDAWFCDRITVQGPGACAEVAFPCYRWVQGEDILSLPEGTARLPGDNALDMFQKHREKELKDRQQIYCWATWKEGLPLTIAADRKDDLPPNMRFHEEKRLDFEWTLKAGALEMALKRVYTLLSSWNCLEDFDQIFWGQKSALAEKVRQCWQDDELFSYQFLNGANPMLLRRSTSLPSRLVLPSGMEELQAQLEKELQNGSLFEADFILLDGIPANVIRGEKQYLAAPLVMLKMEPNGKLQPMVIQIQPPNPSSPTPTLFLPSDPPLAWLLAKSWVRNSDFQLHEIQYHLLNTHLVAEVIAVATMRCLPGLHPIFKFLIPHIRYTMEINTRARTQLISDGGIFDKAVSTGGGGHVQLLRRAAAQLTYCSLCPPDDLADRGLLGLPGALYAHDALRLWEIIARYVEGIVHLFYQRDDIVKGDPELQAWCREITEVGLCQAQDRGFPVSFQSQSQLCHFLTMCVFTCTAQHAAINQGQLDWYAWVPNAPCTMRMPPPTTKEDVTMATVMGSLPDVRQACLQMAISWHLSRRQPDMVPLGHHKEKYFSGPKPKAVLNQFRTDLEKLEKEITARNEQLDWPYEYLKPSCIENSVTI
#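 Purified human 12hLO (150 nM final) in 25 mM Hepes, 0.01% Triton X-100, pH 7.0 was preincubated 15 min at room temperature with compound. Then 40 uM arachidonic acid was added, 30 min. Hydroperoxide was read by Fe-XO absorbance ratio 573/405 nm.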
# KB-V1 MDR tox = KB-V1 MDR subline cytotoxicity; KB-V1 MDR cells viability, CellTiter-Glo, 72 h; Potency, µM (doses to about 46.1 µM), most hits filed as cytotoxic; actives 3.4% (n = 400,000); AID 1347076; further: on the % scale 0 is the no-effect control and ±100 the full control effect; nearly all actives have a fitted effect of over 60% in size
#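 KB-V1 MDR subline cells in DMEM (phenol-red free, 10% FBS) exposed to compounds in qHTS concentration series for 72 h at 37 degrees C. Viability read by CellTiter-Glo luminescence; concentration-effect curves fitted after normalization and correction.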
# PINK1 expr mod = modulators of PINK1 expression; AID 624263; Potency, µM (top dose mostly 76.6 µM), without a hit: at the highest dose activation (PINK1 increase), actives largely listed as activators; actives 0.2% (n = 410,000); PINK1 immunofluorescence, high-content cytometry, 24 h; active means well fitted activation curve with a large enough effect; inconclusive means small, poorly fitted or top-dose-only effect; cell line not stated here; further: % of control where 0% means no effect; nearly all actives have a fitted effect of over 65% in size
#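 Compound titrations (5 concentrations, 24 h) on a stable cell line; DMSO and CCCP controls. Endpoint: fixed-cell PINK1 immunofluorescence with mitochondrial, cell and nuclear markers, scanned by microplate cytometer.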
# The depositor's hits bear a star; i = inactive; ? = inconclusive; . = no result given; [ ] = dose if it differs, or a comment. Unless noted, the call rests on the fitted dose curve; in most records, active means well fitted curve in the direction sought with a large enough effect; inconclusive means small, poorly fitted or top-dose-only effect, or another doubt; inactive means no such curve, though single readings can be large; an effect the other way counts as inactive or inconclusive. Potency means the concentration at half of the fitted maximal effect.
SMILES,MCF10A rereplic,KB-3-1 tox,SW480 rereplic,12-LOX inh,KB-V1 MDR tox,PINK1 expr mod
Fc1ccc(-c2cnc3n2C[C@H](CNCc2ccc4c(c2)OCO4)OC3)cc1,.,.,.,22µM*,.,.
c1ccc(CN2CCN(c3nc(N4CCOCC4)c4ccccc4n3)CC2)cc1,16µM*,i,?,?,?,2%
O=C(Nc1ccc(-n2ccc(C(F)(F)F)n2)cc1)Nc1cccc(Cl)c1,.,.,.,0%,.,.
CN(C)S(=O)(=O)c1ccc(C(=O)Oc2cc(=O)[nH]c3ccccc23)cc1,6.5µM*,i,4%,23%,i,-1%
COc1ccc(C2(C)N(O)C(C)C(c3cccs3)=[N+]2[O-])cc1 (stereo unspecified),.,.,.,-5%,.,.
O=C(c1ccncc1)N1CCN(CCc2ccccc2)CC1,18µM*,i,?,-3%,i,5%
COc1ccc2oc(=O)c(C(=O)Nc3cccc(C)c3)cc2c1,?,i,18%,2%,i,17%
COC(=O)c1c(NC(=O)COc2ccc(Cl)cc2)sc2c1CC(C)(C)NC2(C)C,?,?,?,-28%,?,-2%
COc1ccc(C2Cn3nnc(C(=O)NC4CCCCCC4)c3CO2)cc1 (stereo unspecified),.,.,.,34%,.,.
COc1ccc(-c2ccccc2[C@H]2[C@@H]3C=CC[C@@H](C)[C@@H]3C(=O)N2Cc2ccccc2)cc1,23µM*,i,?,-5%,i,14%
O=C(Nc1ccccc1F)c1ccc(Cn2nc(N3CCN(c4ccccc4)CC3)ccc2=O)o1,.,?,.,45µM*,?,2%
CC(C)(C)OC(=O)N1CC=C2C(C#N)=C(N)C(C#N)(C#N)C(c3cccs3)C2C1 (stereo unspecified),?,i,7%,-18%,9.2µM*,8%
CC1(C)CCN2CCC(C)(C)c3c(O)ccc1c32,13µM*,?,?,?,i,?
O=C(NCc1cccc(F)c1)c1nc2c(o1)CCN(Cc1cccc(F)c1F)CC2,.,.,.,-12%[176 µM],.,.
COc1ccc(OC)c(NC(=O)c2cc(-c3cc(Cl)ccc3O)n[nH]2)c1,15µM*,?,?,19%,?,?
Cc1cccc(NC(=O)COc2ccc3c(C)cc(=O)oc3c2)c1,.,.,.,8%,.,.
COc1cccc(/C=C2/Sc3ccc(C(=O)NCCN4CCCCCC4)cc3NC2=O)c1,21µM*,i,?,?,i,-1%
S=C(NCCc1ccccc1)N1CCN(C(=S)NCCc2ccccc2)CC1,4%,i,3%,?,i,0%
O=C(O)c1cc(N/N=C/c2ccc(-c3ccc(F)cc3)o2)ccc1Cl,18µM*,i,18µM*,?,i,-1%
Cc1ccc(NC(=O)CN(C)C(=O)c2cccc(-n3cccc3)c2)cc1,2%,i,3%,35µM*,?,3%
COc1cccc(Nc2nc3ccccc3nc2NS(=O)(=O)c2ccc(C)c(C)c2)c1,.,.,.,0%,.,.
CCOC(=O)c1ccc(NC(=O)CCNC(=O)c2ccc([N+](=O)[O-])cc2)cc1,6%,i,-5%,-2%,15µM*,6%
c1ccc(-n2ncc3c(NCC4CCCO4)ncnc32)cc1 (stereo unspecified),29%,i,-3%[9.22 µM],0%[57.4 µM],?,5%
COC(=O)c1ccccc1-c1ccc(/C=N/NC(N)=O)o1,-4%,15µM*,-18%,112%,5.2µM*,1%
Cc1cccc(NC(=S)Nc2ccc(Oc3ccccc3)cc2)n1,10%,?,3%,10µM*,?,3%
SMILES,MCF10A rereplic,KB-3-1 tox,SW480 rereplic,12-LOX inh,KB-V1 MDR tox,PINK1 expr mod
O=C(Cc1ccccc1F)Nc1nc2ccccc2[nH]1,4%,i,11%,7%,i,3%
CC(C)CN(CC(C)C)C(=S)Nc1ccc(Cl)cc1,18µM*,i,10%,-4%,i,8%
O=C1CCCC2=C1C(c1ccsc1)CC(=O)N2c1ccccc1 (stereo unspecified),14%,i,11%,-6%,13µM*,3%[38.3 µM]
COc1ccc(CSC(=N)N)cc1[N+](=O)[O-],?,?,?,211%,?,4%
O=C(NCCc1c[nH]c2ccccc12)c1ccccc1,-1%,i,-5%,-8%,i,0%
CNc1cc(CS(=O)c2ccccc2)nc(-c2ccccc2)n1 (stereo unspecified),6%,i,-1%,14%,i,-1%
OCCC1CN(Cc2c(O)ccc3ccccc23)CCN1CCc1ccccc1 (stereo unspecified),7%,i,3%,7.1µM*,?,2%
CCc1cc(=O)oc2cc(OCC(=O)N3CCCc4cc(OC)ccc43)ccc12,.,.,.,-2%,.,.
Cn1c(SCc2c(Cl)cccc2Cl)nnc1-c1cccs1,0%,i,1%,-21%,18µM*,-1%
O=C1COc2ccc(-c3ccoc3)nc2CN1Cc1ccc(C(F)(F)F)cc1,.,.,.,40µM*,.,.
COc1ccccc1NS(=O)(=O)c1cc(NC(=S)Nc2cc(C)cc(C)c2)ccc1Cl,5%,?,9%,?,15µM*,45µM*
O=C(O)/C=C/c1cn(-c2ccccc2)nc1-c1cccc([N+](=O)[O-])c1,-2%,i,-7%,-8%,i,0%
CN1CCc2c([nH]c3ccccc23)C12CCN(C(=O)c1ccccn1)CC2,.,.,.,22%,.,.
O=C(Oc1c(Cl)cc(Cl)c2cccnc12)N1CCCCC1,5%,i,7%,?,i,4%
Cc1ccc(C(=O)C2CCN(CCC#N)CC2)c(C)c1,.,.,.,-4%,.,.
Cc1noc(C)c1C(=O)NC1CCCc2c1[nH]c1ccccc21 (stereo unspecified),.,.,.,-35%,.,.
OC(CNCc1ccco1)COc1ccccc1 (stereo unspecified),8%,i,17%,441%,0.0018µM*,1%
c1ccc2c(Nc3ccc(N4CCOCC4)cc3)nc(N3CCOCC3)nc2c1,?,i,?,-6%,?,15%
CS(=O)(=O)NCC1CCCN(C(=O)c2cnc3ccccc3n2)C1 (stereo unspecified),.,.,.,16%,.,.
COc1cccc(CN(C)Cc2cccn2C)c1,.,.,.,-8%[176 µM],.,.
CCOC(=O)Cc1c(C)c2ccc(N(CC)CC)cc2oc1=O,18µM*,i,15µM*,-21%,?,0%
Cc1ccccc1CCNC(=O)Cn1ncc2ccccc2c1=O,.,.,.,23%,.,.

# Screening results (PubChem)
